Calls of active or inactive are those of the source. How the source made its calls: active means hit-call score of the fitted dose curve at least 0.9, where 1 is the maximum; inconclusive means response in the unintended direction; inactive means score below 0.9.

The subject of this assay is DIO2 (gene 1734). The assay can be described thus: CCTE_GLTED_hDIO2: CCTE's human Deiodinase 2 (DIO2) Inhibition Assay, Great Lakes Toxicology and Ecology Division (GLTED) Lab (AID 2284050). As to the method: CCTE_GLTED_hDIO2 is a cell-free, single-readout assay designed to test the inhibitory activity of chemicals toward human iodothyronine Deiodinase type 2 (DIO2) enzyme. Enzyme is incubated in presence of test chemical for 3 hours during which uninhibited enzyme liberates free iodide from substrate. Free iodide is measured in a second step using the Sandell-Kolthoff method.CCTE_GLTED_hDIO2 is the assay component measured from the CCTE_GLTED_hDIO2 assay. It is designed to make measurements of enzyme activity, a form of enzyme reporter, as detected with absorbance signals by spectrophotometry.Data from the assay component CCTE_GLTED_hDIO2 was analyzed into 1 assay endpoint. This assay endpoint, CCTE_GLTED_hDIO2, was analyzed in the positive analysis fitting direction relative to DMSO as the negative control and baseline of activity. Using a type of enzyme reporter, loss-of-signal activity can be used to understand changes in the enzymatic activity as they relate to the gene DIO2. Furthermore, this assay endpoint can be referred to as a primary readout, because the performed assay has only produced 1 assay endpoint. To generalize the intended target to other relatable targets, this assay endpoint is annotated to the 'deiodinase' intended target family, where the subfamily is 'deiodinase Type 2'.
Human deiodinase type 2 (hDIO2) assay, developed at Great Lakes Toxicology and Ecology Division (GLTED) within the EPA's Center for Computational Toxicology and Exposure (CCTE), is designed to test the chemicals' ability to inhibit DIO2. Assay is based on iodide release measured by the Sandell-Kolthoff method and is run in 96-well plate format with assay plates run in triplicate (n=3). The method used for the deiodinase assay was largely based on Renko et al. (2012, 2015). These works describe the utilization of the SK reaction to measure deiodinase-liberated iodide in a 96-well-plate format. The SK reaction is based on the reduction of the yellow-colored cerium IV to the non-colored cerium III by arsenic, with the rate of this reaction increased in the presence of iodide in a concentration-dependent manner (Sandell and Kolthoff, 1937). Iodinated test chemicals can interfere as competitive inhibitors, or if the stock chemical has contaminating free-iodide present. Other chemicals, e.g.: nitrite, iron, and thiocyanate can interfere with the Sandell-Kolthoff reaction (see Sandell and Kolthoff, 1937).
`CCC(=C(c1ccc(O)cc1)c1ccc(OCCN(C)C)cc1)c1ccccc1`: the AC50 is 35.2 µM (active).

For the compound `ClC1=C(Cl)C(Cl)(Cl)C(Cl)=C1Cl`, the AC50 was 23.9 µM (active). `CCCCCCCCCCCCc1ccccc1S(=O)(=O)O`: the AC50 was 72.2 µM (active). With `CN1CCN(c2ccccc2/C=C2\SCCN(c3ccc(Cl)c(Cl)c3)C2=O)CC1` the figure was 104 µM (active); with `CCCCCCCCCCCCN1CCCC1=O`, 138 µM (active). As for `CC(C)(C)c1ccc(O)c(C(C)(C)C)c1`, the half-maximal activity concentration (AC50) was 159 µM (active). The value for `Cc1oc(-c2ccccc2)nc1CCOc1ccc(C[C@H](Nc2ccccc2C(=O)c2ccccc2)C(=O)O)cc1` was 46.1 µM (active); that for `CCCCCCCCCCCCCC[N+](C)(C)C` was 24.7 µM (active). The value for `NC(=O)N(O)[C@@H]1C=C[C@H](Oc2cccc(Oc3ccc(F)cc3)c2)C1` was 36.5 µM (active); that for `CC1=C(/C=C/C(C)=C/C=C/C(C)=C/C(=O)O)C(C)(C)CCC1` was 60.4 µM (active).

Turning to `c1ccc2cc3c(ccc4ccccc43)cc2c1`, the AC50 is 70 µM (active). The value for `CC(=O)NC1(c2cccc(F)c2)CCN(CC[C@@]2(c3ccc(Cl)c(Cl)c3)CN(c3ccccc3)C(=O)CO2)CC1` was 82.6 µM (active).

One may read the AC50 as the concentration at which the activity in the assay is half-maximal.
